The source of these data is PubChem BioAssay AID463173 (ICCB-Longwood Screening Facility, Harvard Medical School, 2010).

In all, about 52,000 compounds went through this assay and about 4,300 (8.3%) were called active. No stated cut-off is given here; in the data, active means survival mostly below about 52% (no sharp cut-off); inactive means mostly above about 56%. For the sample, actives were picked, then their nearest neighbours and some compounds at random.

The assay concerns DeltatarO mutant. Nature of the assay: S. aureus survival, RN4220 and DeltatarO strains – OD600, teichoic acid synthesis inhibitors, primary screen (AID 463173). Conditions: S. aureus RN4220 wild type/DeltatarO growth, OD600, 18 h, hits give low values, screened at 18.75 µg/mL (by protocol).
Take `CCOC(=O)c1c(NC(=O)CSc2cn(CCNC(=O)c3ccccc3OC)c3ccccc23)sc2c1CCC2`: the survival is 141% (inactive).
Take `Cc1ccc(NC(=O)N2CC3CCCN3c3ccccc32)cc1C` (stereo not drawn): the survival is -4% (active).
Under `COc1cccc(Cn2c(=O)n(Cc3ccco3)c(=O)c3oc4ccccc4c32)c1` stands 66% (inactive); under `Cc1cc(C)c(S(=O)(=O)Nc2nnc(C(F)(F)F)s2)c(C)c1`, 36% (active); under `COc1ccc(N(CC(=O)NCCc2ccccc2)S(=O)(=O)c2ccccc2)c(OC)c1`, 57% (inactive).
Under `CCOC(=O)c1c(C)[nH]c(C)c1S(=O)(=O)N1CCC(C(=O)Nc2ccc(OCC)cc2)CC1` stands -1% (active); under `CCc1ccc(OCC(=O)Nc2ccc(Cl)c(-c3nc4ncccc4o3)c2)cc1`, 47% (inactive); under `CCN(CC)C(=O)Cn1c(=O)n(Cc2ccc(C(=O)NCc3ccccc3Cl)cc2)c(=O)c2ccccc21`, 115% (inactive).
Regarding `Cc1ccc(NC(=O)c2nc(S(C)(=O)=O)ncc2N(Cc2ccco2)Cc2ccccc2F)c(C)c1`, the survival was 37% (active).
The value for `COc1ccccc1N1CCN(C(=O)CCS(=O)(=O)c2cc(Br)cc3c2N(C(C)=O)CC3)CC1` was 53% (inactive); that for `COc1ccc(Cl)cc1NC(=O)CCc1nc(-c2ccccc2F)no1` was 20% (active); that for `Cc1ccc(NC(=O)CCn2c(=O)c3cccn3c3ccccc32)cc1Cl` was 45% (active).
On to `CCN1CCN(Cc2c(C)[nH]c3c(C)cc(C)cc3c2=O)CC1`, for which the survival was 59% (inactive).
Under `Cc1ccc(C)c(CN2C(=O)CSc3ccc(C(=O)NCCc4ccc(Cl)cc4)cc32)c1` stands 49% (inactive).
For `O=C(CN1C(=O)C2(SCC(=O)N2c2cccc(Cl)c2)c2ccccc21)NCCc1ccccc1` (stereo not drawn), the survival is 104% (inactive).
`O=C(Cn1nnc(-c2ccccc2NC(=O)c2cnccn2)n1)Nc1ccc2c(c1)OCCO2`: the survival is 105% (inactive).
The value for `CSc1ccc(CCNC(=O)c2cnn(-c3ccccc3)c2-n2cccc2)cc1` was 46% (active); that for `Cc1cccc(C)c1OCCn1c(CCNC(=O)C2CCCCC2)nc2ccccc21` was 57% (inactive); that for `CC(C)(C)OC(=O)N1CCC(c2c(C(=O)NCc3cccs3)cnn2-c2ccc(F)cc2F)CC1` was 72% (inactive).
The value for `COC(=O)c1ccc2c(=O)n(CCCCCC(=O)NCc3ccc(OC)cc3)c(=O)[nH]c2c1` was 71% (inactive); that for `COc1ccc(/C=C/C(=O)Nc2sc3c(c2C(N)=O)CCCC3)cc1` was 58% (inactive).
The value for `CC(C)c1ccc(NC(=O)CCn2c(=O)c3cccn3c3ccccc32)cc1` was 57% (inactive); that for `COc1ccc(Cl)cc1NC(=O)c1sc2nc3n(c(=O)c2c1C)CCC3` was 76% (inactive); that for `Cc1ccc(C(=O)Nc2cccc(C(=O)OCc3cc(=O)n4nc(C5CC5)sc4n3)c2)cc1` was 81% (inactive).
With `O=C(CSc1oc(-c2ccc(F)cc2)nc1S(=O)(=O)c1ccccc1)NC1CCCCC1`, the survival is 61% (inactive).
The value for `Cc1c(C(=O)N2CCCCCC2)c(S(=O)(=O)NCc2ccccc2)c(C)n1C` was 77% (inactive); that for `Cc1ccc(NC(=O)CSc2nc3ccccc3c(=O)n2CCC(=O)NC2CCCCC2)cc1C` was 86% (inactive).
Consider `CCOc1ccccc1NC(=O)c1cc2c(Cl)nc3ccccc3c2s1`, for which the survival is 41% (active).
On to `Cc1ccc2c(c1)-c1c(cnn1CC(=O)N1CCN(c3cc(Cl)ccc3C)CC1)CO2`, for which the survival is 49% (inactive).
For `COC(=O)C1C(=O)NC(S)=C(C#N)C1c1ccccc1Cl` (stereo not drawn), the survival is 89% (inactive).
Under `CCCCN1C(=O)CN(C2CCCCCC2)C(=O)C1c1ccc(OCCC)c(OC)c1` (stereo not drawn) stands 66% (inactive); under `Cc1ccc2oc(C(=O)N3CCC(c4nc5ccccc5s4)CC3)c(C)c2c1`, 52% (inactive).
Under `COc1cc(C2c3c(oc4ccccc4c3=O)C(=O)N2c2ccccn2)cc(OC)c1OC` (stereo not drawn) stands 146% (inactive); under `Cc1ccc(/C=C/c2onc(C)c2S(=O)(=O)N2CCC(C(=O)NCc3ccc(Cl)cc3)CC2)cc1`, 93% (inactive); under `O=C(NCC(c1cccnc1)N1CCc2ccccc2C1)C(=O)Nc1ccccc1` (stereo not drawn), 81% (inactive).
The value for `COc1ccc(CCC(=O)NCc2ccc3c(c2)CCN3C(=O)c2cccc(C)c2)cc1` was 76% (inactive).
On to `Cn1ncc(C(=O)N2CCN(c3ccccc3F)CC2)c1C1CCN(C(=O)OC(C)(C)C)CC1`, for which the survival is 71% (inactive).
Consider `Cc1cccc(C)c1NC(=O)CCSCCc1ccccn1`, for which the survival is 86% (inactive).
For `CC1CCN(S(=O)(=O)c2ccc(NC(=O)CSc3nnnn3C)cc2)CC1`, the survival is 97% (inactive).
With `C=CCc1ccccc1OCCSc1nc(-c2ccc(C(C)(C)C)cc2)nc2cc(=O)[nH]n12`, the survival is 32% (active).
Under `CC(C)c1ccc(Nc2cc(C(=O)NCCc3ccccc3)c3ccccc3n2)cc1` stands 81% (inactive); under `COc1ccccc1/C=C/c1nc(C#N)c(NC(C)c2ccccc2)o1` (stereo not drawn), 70% (inactive).
The value for `Cc1ccc(C)c(CN2CCCN(Cc3ccccc3C)S2(=O)=O)c1` was 87% (inactive); that for `COc1cc(OC)cc(-c2nc(-c3ccc4c(c3)[nH]c(=O)n4C)no2)c1` was 94% (inactive); that for `COC(=O)C1C(=O)C2=C(CC1C)Nc1ccccc1NC2c1cc(F)ccc1F` (stereo not drawn) was 82% (inactive).
Consider `Cc1ccc(C(=O)CSc2nc(-c3ccccc3)nc3c2CCCC3)c(C)c1`, for which the survival was 47% (inactive).
Regarding `CC(C)NC(=O)CSc1nc2ccccc2nc1N1CCCCC1`, the survival is -26% (active).
Under `CCn1ccc2cc(S(=O)(=O)N3CCC(C(=O)NCC(C)c4ccccc4)CC3)ccc21` (stereo not drawn) stands 94% (inactive); under `Cc1ccc(OCCn2c(CNc3cccc(C)c3)nc3ccccc32)cc1`, -3% (active).
On to `Cc1cccn2cc(-c3cccc(NS(=O)(=O)c4ccc(Cl)c(Cl)c4)c3)nc12`, for which the survival was 101% (inactive).
Under `Cc1ccc(OC(=O)c2ccco2)cc1C` stands 61% (inactive).
The value for `COc1cc(Cl)c(C)cc1NC(=O)c1cn(C2CCCC2)c(=O)c2c1c1ccccc1n2C` was 109% (inactive); that for `COc1cccc(NC(=O)CC(=O)Nc2ccc3nc4n(c(=O)c3c2)CCCCC4)c1` was 96% (inactive).
